Assay [1] deals with Estrogen receptor beta (Homo sapiens) (UniProt Q92731). Put plainly: qHTS assay to identify small molecule agonists of the estrogen receptor beta (ER-beta) signaling pathway (AID 1259377; active = well fitted activation curve with a large enough effect in the signal ratio in the repeat runs, not every such curve was filed as active; the % refers to the signal ratio). A digest of the protocol:
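Reporter cells (HEK293T, ER-beta-UAS-bla) receive compounds or DMSO after a 6 hr pre-incubation. They then incubate 16 hr at 37C/5% CO2, and fluorescence from LiveBLAzer B/G substrate is measured after 2 hours at room temperature.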

Assay [2] has the same target. Description: qHTS assay to identify small molecule antagonists of the estrogen receptor beta (ER-beta) signaling pathway (AID 1259378; active = well fitted inhibition curve with a large enough effect in the signal ratio in the repeat runs, not every such curve was filed as active; the % refers to the signal ratio; note: potency is the fitted concentration of half-maximal effect). A digest of the protocol: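 ER-beta-UAS-bla HEK293T cells in 2% charcoal-stripped FBS medium treated with compound plus 1nM final 17-beta-estradiol for 16 hr at 37C. Beta-lactamase reporter read by FRET substrate fluorescence after 2 hours at room temperature.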

The nature of assay [3]: qHTS assay to identify small molecule agonists of the androgen receptor (AR) signaling pathway in the presence of an antagonist - cell viability counter screen (AID 1259379).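 Note: MDA-kb2 human breast cancer cells carrying an MMTV luciferase reporter; series mostly up to about 92 µM; nearly all actives have a fitted effect of over 25% in size.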 A digest of the protocol: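 MDA-kb2 viability measured by CellTiter-Fluor fluorescence in the same wells as the luciferase signal; nilutamide 3.0uM final; 15-point compound titration; 16 hr at 37C.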

A short description of assay [4]: qHTS assay to identify small molecule agonists of the estrogen receptor beta (ER-beta) signaling pathway - cell viability counter screen (AID 1259380). Note: nearly all actives have a fitted effect of over 30% in size. Note: potency is the fitted concentration of half-maximal effect. A digest of the protocol: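 Measured: luminescence from CellTiter-Glo after 30 min at room temperature, added to wells already read for the LiveBLAzer FRET reporter (2 hr substrate); ER-beta-UAS-bla HEK293T cells had 16 hr compound treatment at 37C, 5% CO2.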

The nature of assay [5]: qHTS assay to identify small molecule antagonists of the estrogen receptor beta (ER-beta) signaling pathway - cell viability counter screen (AID 1259382). Note: nearly all actives have a fitted effect of over 55% in size. Note: potency is the fitted concentration of half-maximal effect. A digest of the protocol:
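Readout: luminescence, CellTiter-Glo, same wells as bla assay. System: ER-beta-UAS-bla GripTite HEK293T, 2% charcoal-stripped FBS. Exposure: compounds plus 1nM 17-beta-estradiol, 16 hr, 37C.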

Assay [6] has as its target Estrogen receptor (Homo sapiens) (UniProt P03372). Put plainly: qHTS assay to identify small molecule agonists of the estrogen receptor alpha (ER-alpha) signaling pathway in the presence of an antagonist (AID 1259383; calls by dose curve; note: top concentration of the series differs between compounds; nearly all actives have a fitted effect of over 15% in size). A digest of the protocol:
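Quantitative HTS confirmation: compounds titrated at 15 concentrations onto estrogen-deprived VM7Luc4E2 cells carrying a four-ERE luciferase construct, with ICI-182,780 present at 10.0nM final. Signal is luminescence after 22hr exposure.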

The nature of assay [7]: qHTS assay to identify small molecule agonists or antagonists of the thyroid stimulating hormone receptor (TSHR) signaling pathway - wild type cell line counter screen (AID 1259384; calls by dose curve). A digest of the protocol: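 Wild-type Hek293 cells, 800/well, 18 h at 37C, then compound with Ro20-1724 for 30 min RT. cAMP by HTRF (cAMP-d2/anti-cAMP cryptate), 1 h RT, fluorescence read. 15 concentrations, triplicates.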

The target of assay [8] is Thyrotropin receptor (Homo sapiens) (UniProt P16473). Description: qHTS assay to identify small molecule antagonists of the thyroid stimulating hormone receptor (TSHR) signaling pathway (AID 1259385; calls by dose curve; note: nearly all actives have a fitted effect of over 20% in size). A digest of the protocol: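 TSHR-HEK293 cells (800/well) plated 18 h, then compounds with Ro20-1724 and TSH at 1.5 ng/mL final, 30 min at room temperature. cAMP quantified by HTRF (cAMP-d2/anti-cAMP-cryptate, 1 h); 15 concentrations in triplicate.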
Sequence of Thyrotropin receptor (Homo sapiens) (P16473 whole entry, looked up): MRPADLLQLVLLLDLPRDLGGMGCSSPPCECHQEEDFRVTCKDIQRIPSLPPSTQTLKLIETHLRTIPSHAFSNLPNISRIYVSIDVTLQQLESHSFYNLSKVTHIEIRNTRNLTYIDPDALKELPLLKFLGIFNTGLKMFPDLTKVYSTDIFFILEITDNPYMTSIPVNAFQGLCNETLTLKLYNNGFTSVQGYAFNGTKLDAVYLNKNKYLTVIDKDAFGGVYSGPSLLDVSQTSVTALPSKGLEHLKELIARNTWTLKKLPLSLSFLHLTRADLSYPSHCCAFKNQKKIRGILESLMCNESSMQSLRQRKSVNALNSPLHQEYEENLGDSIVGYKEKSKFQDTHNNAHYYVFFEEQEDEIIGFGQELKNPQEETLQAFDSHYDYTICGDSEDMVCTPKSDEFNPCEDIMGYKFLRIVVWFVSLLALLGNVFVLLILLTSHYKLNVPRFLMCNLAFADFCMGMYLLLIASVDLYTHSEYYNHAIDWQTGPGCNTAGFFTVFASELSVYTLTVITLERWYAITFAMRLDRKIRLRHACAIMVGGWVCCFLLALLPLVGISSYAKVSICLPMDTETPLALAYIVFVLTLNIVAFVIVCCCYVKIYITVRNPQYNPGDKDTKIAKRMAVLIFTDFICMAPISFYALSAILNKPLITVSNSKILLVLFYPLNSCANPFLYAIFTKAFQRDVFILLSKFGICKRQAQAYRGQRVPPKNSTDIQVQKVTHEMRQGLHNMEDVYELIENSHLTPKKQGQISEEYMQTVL

Assay [9] is described as follows: qHTS assay to identify small molecule agonists of the estrogen receptor alpha (ER-alpha) signaling pathway in the presence of an antagonist - cell viability counter screen (AID 1259386).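 Note: series mostly up to about 92 µM; cells exposed to compounds for 22 h at 37 °C before the viability read; nearly all actives have a fitted effect of over 30% in size.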 A digest of the protocol:
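The test measures whether compounds kill ER-alpha reporter cells (VM7Luc4E2) under antagonist co-treatment (ICI-182,780, 10.0nM). Fluorescence from CellTiter-Fluor is read after a 22hr exposure.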

Assay [10] deals with Progesterone receptor (Homo sapiens) (UniProt P06401). Put plainly: qHTS assay to identify small molecule agonists of the progesterone receptor (PR) signaling pathway (AID 1346784; calls by dose curve; note: nearly all actives have a fitted effect of over 30% in size). A digest of the protocol:
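Reporter assay, GripTite PR-UAS-bla HEK 293T cells: 16 hr exposure to DMSO-dissolved compounds at 37C, 5% CO2, in steroid-depleted (2% charcoal-stripped FBS) medium; beta-lactamase measured by FRET fluorescence.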

Assay [11] shares this target. Put plainly: qHTS assay to identify small molecule antagonists of the progesterone receptor (PR) signaling pathway (AID 1346795; active = well fitted inhibition curve with a large enough effect in the signal ratio in the repeat runs, not every such curve was filed as active; the % refers to the signal ratio; note: potency is the fitted concentration of half-maximal effect). A digest of the protocol: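 Stimulus R5020 at 1 nM final; cells HEK293T PR-UAS-bla; medium with 2% charcoal-stripped FBS; compound exposure 16 hr at 37C, 5% CO2; detection by FRET beta-lactamase substrate, 2 hr, room temperature.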
Assay [12] is described as follows: qHTS assay to identify small molecule antagonists of the progesterone receptor (PR) signaling pathway - cell viability counter screen (AID 1346798). Note: nearly all actives have a fitted effect of over 50% in size. Note: potency is the fitted concentration of half-maximal effect. A digest of the protocol:
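In the same plates used for the beta-lactamase readout, cell viability of compound- and R5020-treated PR-UAS-bla HEK293T cells (16 hr, 37C) was assessed by CellTiter-Glo luminescence.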

Assay [13] is described as follows: qHTS assay to identify small molecule agonists of the TGF-beta/Smad signaling pathway - cell viability counter screen (AID 1346829). Note: top concentration of the series differs between compounds; nearly all actives have a fitted effect of over 45% in size. A digest of the protocol: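 Compound-treated SBE-bla HEK 293T cells (5 hr, 37 C) were assessed for viability with CellTiter-Glo in parallel with the reporter read.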
Assay [14] is described as follows: Human pregnane X receptor (PXR) small molecule agonists, qHTS cell viability counter screen (AID 1346977). Note: nearly all actives have a fitted effect of over 50% in size. Note: potency is the fitted concentration of half-maximal effect. A digest of the protocol: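 In each well, the PXR reporter HepG2 line was checked for viability: CellTiter-Fluor reagent added 23hr post-dosing, fluorescence read after 1hr incubation at 37C.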
Assay [15] can be described thus: qHTS assay to identify small molecule antagonists of the TGF-beta/Smad signaling pathway - cell viability counter screen (AID 1346824). Note: nearly all actives have a fitted effect of over 50% in size. A digest of the protocol:
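SBE-bla HEK 293T cells, incubated overnight, then compound plus 0.25 ng/mL TGF-beta1 (stock added) for 5 hr at 37 C. Viability was read in the same wells by CellTiter-Glo luminescence after 30 min at room temperature.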

A short description of assay [16]: qHTS assay to identify small molecule agonists of the TGF-beta/Smad signaling pathway (AID 1346859; active = well fitted activation curve with a large enough effect in the signal ratio in the repeat runs, not every such curve was filed as active; the % refers to the signal ratio; note: series mostly up to about 77 µM). A digest of the protocol:
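Screening used HEK 293T SBE-bla cells at 4,000/well. Test agents: 5 hr, 37 C. Detection: FRET substrate, 2 hr RT, then excitation 405 nm with emissions at 460 and 530 nm.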

Assay [17] addresses Thyrotropin-releasing hormone receptor (Homo sapiens) (UniProt P34981). Put plainly: qHTS assay to identify small molecule antagonists of the thyrotropin-releasing hormone receptor (TRHR) signaling pathway (AID 1346877; active = well fitted inhibition curve with a large enough effect in the repeat runs, not every such curve was filed as active; note: series mostly up to about 51 µM). A digest of the protocol:
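Overnight-plated (18 h, 37 °C) HEK293 cells expressing TRHR were dye-loaded 2 h, treated with compound, then stimulated with TRH at 1 nM final. Fluorescence intensity was captured every second for 3 min.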

Assay [18] has the same target. Put plainly: qHTS assay to identify small molecule agonists of the thyrotropin-releasing hormone receptor (TRHR) signaling pathway (AID 1346891; calls by dose curve; note: series mostly up to about 58 µM). A digest of the protocol:
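Readout was intracellular calcium fluorescence in TRHR-Hek293 cells. Cells were incubated 18 h, dye-loaded 2 h at 37 °C, and treated with compound in agonist mode.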

Assay [19] addresses Androgen receptor (Homo sapiens) (UniProt P10275). Description: qHTS assay to identify small molecule agonists of the androgen receptor (AR) signaling pathway in the presence of an antagonist (AID 1259381; calls by dose curve; note: nearly all actives have a fitted effect of over 15% in size). A digest of the protocol:
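Luminescent ONE-Glo read, 30min at room temperature, follows 16hr compound exposure (15 concentrations) of MDA-kb2 cells at 37C, 0% CO2, with nilutamide added at 3.0uM final.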

The nature of assay [20]: qHTS assay to identify small molecule agonists of the progesterone receptor (PR) signaling pathway - cell viability counter screen (AID 1346799; calls by dose curve; note: nearly all actives have a fitted effect of over 45% in size; note: potency is the fitted concentration of half-maximal effect). A digest of the protocol:
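Multiplexed viability read: CellTiter-Glo luminescence, 30 min RT, following LiveBLAzer FRET measurement on PR-UAS-bla HEK293T cells exposed to compounds 16 hr.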

Several values for one entry are separate records, joined by “and”; a condition that tells them apart may be missing. Equal values may be shown once. Results filed as inconclusive are left out. More than one record can exist for a structure, and the calls need not agree. Activity calls are given as the source filed them. Unless noted, calls come from the whole dose curve; as a rule, active = well fitted curve in the direction sought with a large enough effect in the repeat runs; inconclusive = weak or mixed curves; inactive = no such curve, though single readings can be large; an effect the other way counts as inactive or inconclusive.

Sequence of Estrogen receptor beta (Homo sapiens) (Q92731 whole entry, looked up): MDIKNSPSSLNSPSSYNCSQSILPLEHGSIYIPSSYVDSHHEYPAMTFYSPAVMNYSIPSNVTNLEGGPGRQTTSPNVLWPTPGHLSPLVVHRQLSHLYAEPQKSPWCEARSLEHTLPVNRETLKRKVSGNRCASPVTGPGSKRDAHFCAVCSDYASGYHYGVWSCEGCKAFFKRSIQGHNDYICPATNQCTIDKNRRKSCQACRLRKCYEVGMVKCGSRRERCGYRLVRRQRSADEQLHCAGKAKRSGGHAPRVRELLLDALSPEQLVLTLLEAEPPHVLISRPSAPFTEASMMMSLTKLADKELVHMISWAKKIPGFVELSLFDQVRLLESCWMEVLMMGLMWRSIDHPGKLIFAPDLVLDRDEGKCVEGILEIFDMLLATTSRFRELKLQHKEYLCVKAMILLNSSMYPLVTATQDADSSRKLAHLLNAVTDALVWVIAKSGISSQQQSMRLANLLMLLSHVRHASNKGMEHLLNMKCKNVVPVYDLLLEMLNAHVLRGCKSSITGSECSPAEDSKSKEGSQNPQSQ
Sequence of Progesterone receptor (Homo sapiens) (P06401 whole entry, looked up): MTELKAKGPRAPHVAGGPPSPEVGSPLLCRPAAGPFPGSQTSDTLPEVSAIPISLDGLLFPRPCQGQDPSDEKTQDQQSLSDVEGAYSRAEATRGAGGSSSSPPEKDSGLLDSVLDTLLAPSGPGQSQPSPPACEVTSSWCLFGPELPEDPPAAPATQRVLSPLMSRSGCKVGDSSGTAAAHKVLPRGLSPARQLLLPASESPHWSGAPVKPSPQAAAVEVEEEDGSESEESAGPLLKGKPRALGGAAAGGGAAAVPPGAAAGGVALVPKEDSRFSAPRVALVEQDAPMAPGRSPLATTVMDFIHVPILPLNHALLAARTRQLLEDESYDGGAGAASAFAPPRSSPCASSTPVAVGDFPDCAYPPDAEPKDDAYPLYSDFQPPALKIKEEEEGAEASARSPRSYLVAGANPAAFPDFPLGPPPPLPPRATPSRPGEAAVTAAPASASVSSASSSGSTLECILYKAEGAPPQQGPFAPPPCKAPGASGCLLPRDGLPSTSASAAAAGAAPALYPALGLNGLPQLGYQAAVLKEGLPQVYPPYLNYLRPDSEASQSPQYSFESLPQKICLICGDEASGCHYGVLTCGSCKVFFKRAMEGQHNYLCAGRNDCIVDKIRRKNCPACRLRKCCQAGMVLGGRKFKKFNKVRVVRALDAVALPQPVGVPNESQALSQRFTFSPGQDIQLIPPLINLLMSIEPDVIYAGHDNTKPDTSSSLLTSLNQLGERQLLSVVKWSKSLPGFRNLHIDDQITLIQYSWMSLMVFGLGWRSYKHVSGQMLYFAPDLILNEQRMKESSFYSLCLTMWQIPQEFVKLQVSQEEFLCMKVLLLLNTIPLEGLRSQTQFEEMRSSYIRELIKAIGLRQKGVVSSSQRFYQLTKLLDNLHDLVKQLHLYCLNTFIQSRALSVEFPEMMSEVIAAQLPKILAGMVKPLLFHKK
Sequence of Thyrotropin-releasing hormone receptor (Homo sapiens) (P34981 whole entry, looked up): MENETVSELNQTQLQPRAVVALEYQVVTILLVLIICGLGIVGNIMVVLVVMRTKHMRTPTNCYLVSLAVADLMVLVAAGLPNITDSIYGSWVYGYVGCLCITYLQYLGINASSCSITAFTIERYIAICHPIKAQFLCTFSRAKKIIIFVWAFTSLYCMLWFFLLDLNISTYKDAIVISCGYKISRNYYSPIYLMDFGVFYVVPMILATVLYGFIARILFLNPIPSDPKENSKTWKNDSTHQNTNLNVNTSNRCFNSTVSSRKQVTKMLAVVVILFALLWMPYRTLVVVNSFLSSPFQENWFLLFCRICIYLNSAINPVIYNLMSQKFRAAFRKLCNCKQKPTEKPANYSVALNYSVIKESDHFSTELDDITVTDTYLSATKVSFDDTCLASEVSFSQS
Sequence of Estrogen receptor (Homo sapiens) (P03372 whole entry, looked up): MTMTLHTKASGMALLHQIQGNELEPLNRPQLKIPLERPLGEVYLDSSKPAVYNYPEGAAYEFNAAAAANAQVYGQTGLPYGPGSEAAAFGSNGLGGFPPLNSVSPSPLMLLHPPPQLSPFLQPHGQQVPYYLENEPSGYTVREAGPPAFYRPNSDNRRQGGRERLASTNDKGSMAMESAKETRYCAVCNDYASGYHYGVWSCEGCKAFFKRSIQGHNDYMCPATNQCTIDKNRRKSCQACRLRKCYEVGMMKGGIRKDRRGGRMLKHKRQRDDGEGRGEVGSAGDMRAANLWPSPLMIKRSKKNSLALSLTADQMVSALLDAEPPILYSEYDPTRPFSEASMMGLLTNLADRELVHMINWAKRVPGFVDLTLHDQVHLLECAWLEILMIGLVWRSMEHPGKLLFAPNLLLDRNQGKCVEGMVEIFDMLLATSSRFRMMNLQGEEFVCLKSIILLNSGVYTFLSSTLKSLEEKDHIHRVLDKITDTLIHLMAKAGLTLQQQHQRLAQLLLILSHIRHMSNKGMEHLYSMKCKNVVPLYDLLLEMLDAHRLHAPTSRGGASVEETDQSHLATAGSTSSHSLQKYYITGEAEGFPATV
Sequence of Androgen receptor (Homo sapiens) (P10275 whole entry, looked up): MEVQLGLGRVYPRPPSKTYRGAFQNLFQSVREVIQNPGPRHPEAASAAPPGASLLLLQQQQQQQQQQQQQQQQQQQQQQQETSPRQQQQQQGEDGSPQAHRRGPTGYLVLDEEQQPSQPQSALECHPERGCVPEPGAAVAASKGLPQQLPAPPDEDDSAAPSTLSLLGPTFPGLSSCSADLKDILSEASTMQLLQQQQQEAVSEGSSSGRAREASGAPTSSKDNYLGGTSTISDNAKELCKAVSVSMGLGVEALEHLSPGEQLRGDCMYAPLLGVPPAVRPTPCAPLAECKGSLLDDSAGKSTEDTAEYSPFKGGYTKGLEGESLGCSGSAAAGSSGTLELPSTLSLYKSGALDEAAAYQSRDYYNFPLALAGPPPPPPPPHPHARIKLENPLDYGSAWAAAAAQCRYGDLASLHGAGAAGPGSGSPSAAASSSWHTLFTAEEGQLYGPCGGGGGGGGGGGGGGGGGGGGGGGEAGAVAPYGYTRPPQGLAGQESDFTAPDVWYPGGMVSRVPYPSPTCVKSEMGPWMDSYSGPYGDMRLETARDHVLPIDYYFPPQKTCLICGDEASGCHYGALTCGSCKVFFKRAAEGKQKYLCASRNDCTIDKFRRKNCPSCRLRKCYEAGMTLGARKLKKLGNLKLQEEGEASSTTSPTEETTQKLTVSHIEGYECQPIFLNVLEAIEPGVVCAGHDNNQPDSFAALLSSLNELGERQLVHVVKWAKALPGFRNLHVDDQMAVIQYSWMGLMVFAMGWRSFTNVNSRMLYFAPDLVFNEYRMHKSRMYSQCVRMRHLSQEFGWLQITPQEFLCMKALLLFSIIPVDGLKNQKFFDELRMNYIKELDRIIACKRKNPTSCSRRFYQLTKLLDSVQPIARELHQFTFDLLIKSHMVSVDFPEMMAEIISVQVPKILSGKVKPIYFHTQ

Take `O=C(NC(=O)c1c(F)cccc1F)Nc1ccc(Cl)cc1`: the Potency entry in assay [1], in [2], in [3], in [4], in assay [5] and in assay [6] was “inactive” throughout. For the same molecule, the Potency entry in assay [9], in assay [10], in assay [11], in assay [12], in assay [13] and in assay [14] was “inactive” throughout. The result in [7] and in assay [8] was inactive.

Take `c1ccc(NNc2ccccc2)cc1`: the Potency result in assay [1], in assay [2], in assay [3], in [4], in assay [5] and in [10] was “inactive” in each case. Moreover, the Potency result in assay [11], in assay [12], in assay [15], in assay [13], in [17] and in assay [18] was “inactive” each time. In assay [14], the Potency entry was “inactive”. Besides, the call in assay [7], in [8] and in assay [16] was inactive.

For `Nc1c(Cl)cc([N+](=O)[O-])cc1Cl`, the Potency entry in assay [1], in assay [2], in assay [3], in assay [19], in assay [6] and in assay [10] was “inactive” in each case. Moreover, the Potency entry in assay [12], in [15], in assay [13], in assay [17], in assay [18] and in assay [14] was “inactive” in each case. The Potency in [4] is 61.5 µM (active) and 27.3 µM (active); in assay [11] it was 30.6 µM (active).

On to `Cc1cc(C)cc(C)c1`, for which the Potency entry in assay [1], in assay [2], in assay [3], in assay [4], in [5] and in assay [9] was “inactive” in each case. Further, the Potency entry in [10], in assay [11], in [12], in [20], in assay [13] and in assay [17] was “inactive” throughout. Moreover, the Potency entry in assay [18] and in [14] was “inactive” each time. Further, the outcome in [7], in [8] and in assay [16] was inactive.

For the molecule `CNC(=O)N(C)c1nnc(C(C)(C)C)s1`, the Potency result in assay [1], in assay [2], in assay [3], in assay [4], in assay [6] and in assay [9] was “inactive” in each case. The Potency entry in assay [10], in assay [11], in assay [12], in assay [15], in assay [13] and in [17] was “inactive” in each case. Also, the Potency result in [18] and in [14] was “inactive” each time. Besides, the outcome in [7], in assay [8] and in assay [16] was inactive.

As to `Cc1cccc(N)c1N`, the Potency entry in assay [1], in [2], in assay [3], in assay [4], in assay [5] and in assay [9] was “inactive” throughout. In addition, the Potency result in [10], in assay [12], in [20], in assay [15], in assay [13] and in [17] was “inactive” each time. Also, the Potency entry in assay [18] and in assay [14] was “inactive” throughout. Besides, the call in assay [7], in [8] and in [16] was inactive.

With `NNC(N)=S`, the Potency entry in [1], in assay [3], in assay [6], in assay [10], in assay [15] and in assay [13] was “inactive” throughout. Further, the Potency entry in assay [17] and in assay [18] was “inactive” each time. In addition, the Potency in assay [2] was 11.3 µM (active) and 30.6 µM (active); in [4], 31.8 µM (active); in assay [5] it was 12.7 µM (active); in [11], 11.3 µM (active) and 21.7 µM (active); in assay [12] it was 12.7 µM (active) and 24.3 µM (active); in assay [20], 43.3 µM (active). Further, the Potency entry in assay [14] is “inactive and 30.6 µM (active)”. The call in [7], in assay [8] and in assay [16] was inactive.

Take `C=CCc1ccc(OC)cc1`: the Potency entry in assay [1], in [2], in [3], in assay [4], in assay [10] and in assay [11] was “inactive” in each case. Also, the Potency entry in assay [12], in [15], in assay [13], in [17], in assay [18] and in assay [14] was “inactive” throughout. Also, the result in [7], in assay [8] and in [16] was inactive.

The values above are taken from PubChem BioAssay (Tox21).
